From PubChem BioAssay
This is a sample that favours compounds with a hit; in the whole collection about 1.6% have one here.
PABP polyA inh: PABP poly(A) RNA binding inhibitors, primary screen, biochemical, fluorescence polarization, uHTS. Polyadenylate-binding protein 1 (Homo sapiens), P11940. inhibition, % at 35 µM. 1% of 290,000 active;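 also: calls also rest on retests at 20 µM and on dose response follow-up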
PERK inhibitor: block of dimerizer-induced PERK translation repression, primary screen, PERK inhibitor project, CHO PERK-DD cells, SEAP luminescence, HTS; Eukaryotic translation initiation factor 2-alpha kinase 3 (Homo sapiens), Q9NZJ5; 0.17% of 220,000 active; CHO PERK-DD fusion, SEAP luminescence translation reporter; inhibition, % at 5.6 µM;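 active = inhibition above the mean inhibition of all tested compounds plus 3 SD, set separately per screening campaign, cut at about 2.9% in these data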;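 also: PERK kinase domain activated by AP20187 dimerizer at 100 nM; 0% = DMSO with dimerizer and 100% = rapamycin at 8.4 µM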
Target sequence (Q9NZJ5 whole entry, looked up, the tested form may be a part): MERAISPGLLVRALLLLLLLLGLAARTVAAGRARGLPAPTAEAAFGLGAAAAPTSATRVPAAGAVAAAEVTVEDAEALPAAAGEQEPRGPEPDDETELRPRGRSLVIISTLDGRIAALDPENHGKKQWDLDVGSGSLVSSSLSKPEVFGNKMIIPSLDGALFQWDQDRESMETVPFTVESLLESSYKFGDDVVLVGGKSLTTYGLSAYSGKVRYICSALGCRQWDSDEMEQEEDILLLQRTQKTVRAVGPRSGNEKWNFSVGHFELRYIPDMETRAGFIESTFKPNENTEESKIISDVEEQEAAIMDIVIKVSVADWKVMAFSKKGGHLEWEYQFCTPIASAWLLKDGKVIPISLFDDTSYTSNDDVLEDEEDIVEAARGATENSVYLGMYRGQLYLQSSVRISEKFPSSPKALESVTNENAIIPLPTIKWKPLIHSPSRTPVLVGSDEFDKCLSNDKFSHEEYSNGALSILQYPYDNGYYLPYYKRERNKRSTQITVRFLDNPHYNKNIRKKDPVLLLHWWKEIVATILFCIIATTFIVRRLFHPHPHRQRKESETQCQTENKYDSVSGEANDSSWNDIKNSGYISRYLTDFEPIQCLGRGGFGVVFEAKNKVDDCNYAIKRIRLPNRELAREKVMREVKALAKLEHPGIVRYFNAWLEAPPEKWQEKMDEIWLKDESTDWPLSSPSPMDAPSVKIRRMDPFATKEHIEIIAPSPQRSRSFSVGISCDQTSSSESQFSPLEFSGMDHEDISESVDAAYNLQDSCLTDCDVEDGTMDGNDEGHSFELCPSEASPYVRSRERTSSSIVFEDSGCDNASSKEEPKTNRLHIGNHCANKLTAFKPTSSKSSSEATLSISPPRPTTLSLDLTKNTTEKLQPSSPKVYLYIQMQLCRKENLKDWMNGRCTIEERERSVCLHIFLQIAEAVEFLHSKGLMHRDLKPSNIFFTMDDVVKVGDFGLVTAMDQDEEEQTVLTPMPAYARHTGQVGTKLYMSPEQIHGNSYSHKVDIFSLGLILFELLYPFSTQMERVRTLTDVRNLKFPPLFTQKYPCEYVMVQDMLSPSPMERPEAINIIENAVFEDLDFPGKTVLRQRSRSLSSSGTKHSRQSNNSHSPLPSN
eIF4E-4G inh: eIF4E–eIF4G protein interaction inhibitors, primary screen, biochemical, uHTS, TR-FRET, eIF4GI fragment. Eukaryotic translation initiation factor 4E (Mus musculus) + Eukaryotic translation …. TR-FRET eIF4E-eIF4GI(517-606) binding, 2 h. inhibition, % at 21.7 µM. 0.37% of 220,000 active;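 active = inhibition above about 30%, limit read from the data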;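 also: 0% = full FRET control wells and 100% = background wells lacking eIF4GI fragment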
eIF4H FP inh: human eIF4H binding inhibitors, primary screen, translation initiation inhibitor project, biochemical, uHTS, fluorescence polarization. inhibition, % at 35 µM. 0.94% of 290,000 active. Eukaryotic translation initiation factor 4H (Homo sapiens), Q15056. eIF4H fluorescence polarization binding assay. AID 2012, 2009;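 also: calls also rest on retests at 20 µM and on dose response follow-up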
PABP1 MLLE inh: inhibitors of PABP1 MLLE–PAM2 peptide binding, primary screen, biochemical, fluorescence polarization, FITC-PAM2, GST-MLLE | 0.36% of 360,000 active | inhibition, % at 20 µM | AID 588489, 2011; in the data active = inhibition above about 35%, passing the limit was not always enough;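 also: plate controls were DMSO wells with GST-MLLE for no effect and wells lacking GST-MLLE protein for full effect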
* hit, by the source's call; . = no result given; + = active, no number. Unless noted, no rule for the calls is given here.

SMILES	PABP polyA inh	PERK inhibitor	eIF4E-4G inh	eIF4H FP inh	PABP1 MLLE inh
CC/C(=N\Nc1cccc2ccccc12)c1c(O)[nH]c(=O)[nH]c1=O	-6	0	4	54*	-9
Cc1ccccc1N1C(=O)/C(=C/c2ccco2)C(=O)NC1=S	74*	.	.	75*	.
COc1ccc2[nH]c(C)c(CCNCc3cc(OC)c4c(c3)OCO4)c2c1	.	.	.	.	-1
CC[n+]1c(/C=C/C=C/c2ccc(N(C)C)cc2)sc2ccccc21	-36	-2	-116	-18	-24
COc1cc(/C=C2\C(=O)NC(=O)N(c3ccccc3)C2=O)cc(OC)c1OC	-2	1	-6	-11	18
O=C(NC(=S)N1C[C@H]2C[C@H](C1)c1cccc(=O)n1C2)c1ccc(Cl)cc1	2	.	.	4	42*
O=C1c2ccccc2-c2cc3ccccc3cc21	.	.	.	.	46*
O=C(c1cc2c(s1)-c1ccccc1OC2)N1CCC2(CC1)OCCO2	-8	-1	0	-4	5
CCOc1cccc(N2C(=O)CC(=O)NC2=O)c1	2	0	3	32	-24
CCOC(C(=O)OCCCN(CC)CC)(c1ccccc1)c1ccccc1	-1	-1	-5	5	1
CCOC(=O)c1c(N)n(CCN2CCCCC2)c2nc3ccccc3nc12	105*	-2	-2	94*	-12
CC(C)(C)C(=O)c1cn(CC(=O)NCc2ccco2)c2ccccc12	58*	1	3	-10	-143
COc1ccc(/C=C2/C(=O)NC(=O)N(c3ccc(C)c(C)c3)C2=O)cc1CN1C(=O)c2ccccc2C1=O	+	1	4	50*	27
CCCCn1c(NS(=O)(=O)c2ccccc2)c(C(=O)OCC)c2nc3ccccc3nc21	64*	-1	6	+	-4
COCCCNC(=O)c1c(NC(=O)c2ccccc2Cl)n(Cc2ccccc2)c2nc3ccccc3nc12	59	0	-2	42*	-12
CN1CCN(c2nc3c(c(=O)[nH]2)CCC3)CC1	-2	.	.	10	8
Cc1cc(C)c(-n2c(O)c(/C=N/NC(=O)c3ccncc3)c(=O)[nH]c2=O)c(C)c1	39*	1	7	57*	-24
Cc1ccc2c(c1Cl)NC(C(=O)O)C1CC(Sc3ccccc3[N+](=O)[O-])C(Cl)C21 (stereo unspecified)	62*	0	21	87*	22
C=CCNC(=S)N1Cc2cc(Br)ccc2-n2nncc2C1	.	.	.	.	-102
O=[N+]([O-])c1ccc(C(c2ccc([N+](=O)[O-])cc2)c2ccc([N+](=O)[O-])cc2)cc1	.	.	.	.	-3
C=C1C(O)(c2ccccc2)C2CC[N+]1(C)CC2 (stereo unspecified)	57*	0	3	-8	-127
C[C@H]1O[C@@H](OC2CC[C@]3(C=O)[C@H]4CC[C@]5(C)[C@@H](C6=CC(=O)OC6)CC[C@]5(O)[C@@H]4CC[C@]3(O)C2)CC2OC(C)(C)OC21 (stereo partly specified)	-6	.	.	6	20
O=c1[nH]c(=O)n(C2CCCCCC2)c(O)c1C=NC1CCN(Cc2ccccc2)CC1	-13	0	-3	-6	-38
CNC(=O)Oc1cc2c(cc1C(C)(C)C)CCC2	.	.	.	.	1
CC(=O)Nc1ccc([As](=O)(O)c2ccc([N+](=O)[O-])cc2)cc1	-2	1	2	9	17
COc1ccc(-n2nnnc2C(c2cccs2)N2CCC(n3c(=O)[nH]c4ccccc43)CC2)cc1 (stereo unspecified)	.	.	.	.	-5
CCCCC(=O)N/N=C/c1c(O)n(Cc2ccco2)c(=O)[nH]c1=O	20*	1	0	86	-35
CCN1CCC(N(C)C2CCCCC2)CC1	16	.	.	0	18
C(=NN1CCCCCC1)c1c[nH]c2ccccc12	.	.	.	.	-11
O=C(NC1(C(F)(F)F)Oc2ccc(Cl)cc2O1)N1CCC2(CC1)OCCO2 (stereo unspecified)	17	1	3	18	9
